Here are results for 14 compounds from PubChem BioAssay (NCATS).

Molecules are shown by their SMILES. Results filed as inconclusive are left out. Active and inactive are the calls of the source. Unless noted, calls follow the shape of the dose curve; as a rule, active = well fitted curve in the direction sought with a large enough effect; inconclusive = small, poorly fitted or top-dose-only effect, or another doubt; inactive = no such curve, though single readings can be large; an effect the other way counts as inactive or inconclusive.

Experiment [1] is described as follows: qHTS profiling of the MIPE4 collection as inhibitors of Plasmodium falciparum (3D7) proliferation (AID 743344; call rule not given here). Conditions: P. falciparum 3D7 in erythrocytes, SYBR Green DNA fluorescence, 72 h; at 28.5 µM unless noted. A digest of the protocol: (§1)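 Erythrocytes infected with P. falciparum (0.3% parasitemia, 2.5% hematocrit) incubated with compounds 72 h at 37 C, 5% CO2. Lysis with saponin/Triton buffer containing SYBR Green I, overnight at room temperature in the dark; DNA fluorescence (485/535 nm) normalised to 0.29 uM artemisinin and DMSO.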

The nature of experiment [2]: qHTS profiling of the MIPE4 collection as inhibitors of Plasmodium falciparum (DD2) proliferation (AID 743345; call rule not given here). The following applies: P. falciparum Dd2 in erythrocytes, SYBR Green DNA, 72 h; at 28.5 µM unless noted. A digest of the protocol: as §1
A general note: In qHTS, concentration-response curves come from the screen itself.

Experiment [3] can be described thus: qHTS profiling of the MIPE4 collection as inhibitors of Plasmodium falciparum (DD2) proliferation (Rep 2) (AID 743346; call rule not given here). The following applies: P. falciparum Dd2 in erythrocytes, SYBR Green DNA, 72 h; at 28.5 µM unless noted. A digest of the protocol:
as §1

The nature of experiment [4]: qHTS profiling of the MIPE4 collection as inhibitors of Plasmodium falciparum (HB3) proliferation (AID 743347; call rule not given here;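 also: plate controls were DMSO vehicle wells for no effect and artemisinin wells for full effect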). The following applies: P. falciparum HB3 in erythrocytes, SYBR Green DNA, 72 h; at 28.5 µM unless noted. The method, boiled down: as §1
The nature of experiment [5]: High-throughput drug toxicity screening in the BPDCN cell line Gen2.2 (AID 1224824; call rule not given here). The following applies: Gen2.2 BPDCN cells; at 45.8 µM (top of the series) unless noted. A digest of the protocol: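 Gen2.2 cells (500/well) in phenol red-free RPMI with 10% FBS were exposed to compounds for 48 h at 37 °C, 5% CO2. Viability was read by CellTiter-Glo luminescence and normalized to DMSO (100%) and 9.2 uM bortezomib (0%).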

Experiment [6] can be described thus: qHTS assay for measurement of the activity of small molecule inhibitors on Zika virus induced Caspase-3 activity in human iPSC derived neural progenitor cells (hNPCs) (AID 1224857). Also: % of control where 0% means no effect; nearly all actives have a fitted effect of over 65% in size. The method, boiled down:
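After overnight (16–20 h) culture at 350 cells/well, hNPCs get compound, then ZIKV 2 FFU/cell one hour later. Six hours on, Caspase-Glo 3/7 is added and luminescence measured.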

A short description of experiment [7]: qHTS assay for measurement of the activity of small molecule inhibitors on Zika virus induced Caspase-3 activity in human astrocytoma cells (AID 1224859).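 Also: plate controls were ZIKV-infected untreated cells for no effect and uninfected cells for full effect.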 The method, boiled down:
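Inhibition of Zika-induced caspase-3/7 activity: SNB-19 cells, 1 h compound pretreatment, ZIKV 2 FFU/cell for 6 h at 37 C, Caspase-Glo luminescence read-out.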

The nature of experiment [8]: High-throughput drug toxicity screening in the BPDCN cell line Cal-1 (AID 1224825). Conditions: Cal-1 BPDCN cell viability, qHTS; at 45.8 µM (top of the series) unless noted. A digest of the protocol: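 500 Cal-1 cells/well, RPMI + glutamine + 10% FBS (phenol red-free); cpd added by pin tool; 48 h, 37C, 5% CO2; CTG 15 min RT, lumi read. Normalised: DMSO 100%, bortezomib 9.2 uM 0%.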

Experiment [9] is described as follows: qHTS assay to identify small molecule inhibitors of chordoma cells - UCH-1 (AID 1259355). Also: nearly all actives have a fitted effect of over 55% in size. Also: potency is read from the fitted curve at half-maximal effect. The method, boiled down: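 Seed 800 cells per well; incubate overnight at 37 C, 5% CO2. Add test compounds (15 concentrations), then the auranofin–topoisomerase-agent combination. Incubate 48hr, add CellTiter-Glo, wait 30min, read luminescence.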
Experiment [10] in a line: qHTS assay to identify small molecule inhibitors of chordoma cells - UCH-2 (AID 1259356). Also: % is scaled to controls: 0 for no effect and ±100 for the full control effect.
Experiment [11] can be described thus: qHTS profiling for inhibitors of Plasmodium falciparum (3D7) proliferation (AID 743322).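 Also: infected erythrocytes exposed to compound for 72 h before lysis; 100% = DMSO vehicle wells and 0% = 0.29 µM artemisinin.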 The following applies: P. falciparum 3D7 proliferation; at 28.7 µM (top of the series). The method, boiled down: as §1
The nature of experiment [12]: qHTS profiling for inhibitors of Plasmodium falciparum (DD2) proliferation (AID 743323; call rule not given here). The following applies: lower = more inhibition; at 28.7 µM (top of the series). The method, boiled down: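 Parasite proliferation measured via DNA-dye fluorescence, as uninfected erythrocytes lack DNA. Cultures at 0.3% parasitemia and 2.5% hematocrit incubated 72 h with compound; signal scaled between vehicle and 0.29 uM artemisinin wells.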

Experiment [13] in a line: qHTS profiling for inhibitors of Plasmodium falciparum (HB3) proliferation (AID 743324).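 Also: 100% = DMSO vehicle wells and 0% = artemisinin-treated control wells.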 Conditions: Plasmodium falciparum HB3 blood-stage proliferation; at 28.7 µM (top of the series). The method, boiled down: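 P. falciparum HB3 grown in erythrocytes (0.3% parasitemia, 2.5% hematocrit final) with compound for 72 h at 37 C, 5% CO2. Parasite DNA detected by SYBR Green after saponin/triton lysis overnight; normalized to 0.29 uM artemisinin and DMSO.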

Experiment [14] is described as follows: Identifying Small Molecule Inhibitors of Pancreatic Cancer Stem Cells (SN12C, Spheroid) (AID 1259360). Also: potency is read from the fitted curve at half-maximal effect. Conditions: Potency: SN12C spheroid viability. A digest of the protocol: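 Monolayer and spheroid cultures are compared. Spheroids form over 14 days in stem cell medium on hydrogel-coated low-attachment plates, then are exposed to compound for 48 h before CellTiter-Glo luminescence.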

Experiment [15] in a line: qHTS Screen of the MIPE 4.0 Collection Against Ewings Sarcoma (RDES) (AID 1259252). Also: potency is read from the fitted curve at half-maximal effect; nearly all actives have a fitted effect of over 35% in size. The method, boiled down: (§2)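 After a 4 h attachment period in RPMI/5% FBS, cells were pin-dosed with test compounds; DMSO served as negative and 9.2 uM bortezomib (final) as positive control. Luminescent CellTiter-Glo signal at 48 h defined viability.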
Experiment [16] can be described thus: qHTS Screen of the MIPE 4.0 Collection Against Ewings Sarcoma (TC71) (AID 1259253). Also: potency is read from the fitted curve at half-maximal effect; nearly all actives have a fitted effect of over 40% in size. The method, boiled down: as §2
The nature of experiment [17]: qHTS Screen of the MIPE 4.0 Collection Against Ewings Sarcoma (EW8) (AID 1259255). Also: potency is read from the fitted curve at half-maximal effect; nearly all actives have a fitted effect of over 35% in size. A digest of the protocol: as §2
Experiment [18] is described as follows: qHTS Screen of the MIPE 4.0 Collection Against Ewings Sarcoma (TC32) (AID 1259256). Also: potency is read from the fitted curve at half-maximal effect; nearly all actives have a fitted effect of over 45% in size. The method, boiled down: as §2

For the compound `O=C(Nc1ccccc1Br)N[C@@H]1CCN(c2ccc(C(F)(F)F)cn2)C1`, the parasite growth, % of DMSO control in experiment [1] worked out at 73.6%. Moreover, in [2], the parasite growth remaining, % of DMSO control (lower = more inhibition) was 96.2%. In addition, the parasite growth, % of control (lower = inhibition) in experiment [3] came out at 82.5%. In experiment [4], this compound registered a growth, % of control of 71.2%. In experiment [5], the cell viability, % of control (lower = more cytotoxic) is 266%. Moreover, the Potency entry in experiment [6] and in [7] was “inactive” throughout.

On to `CO[C@H]1C[C@@H]2CC[C@@H](C)[C@@](O)(O2)C(=O)C(=O)N2CCCC[C@@H]2C(=O)O[C@H]([C@H](C)C[C@@H]2CC[C@H](OP(C)(C)=O)[C@H](OC)C2)CC(=O)[C@H](C)C=C(C)[C@@H](O)[C@@H](OC)C(=O)[C@H](C)C[C@H](C)C=CC=CC=C1C`, for which the parasite growth, % of DMSO control in [1] came to 4.92%. Further, the parasite growth remaining, % of DMSO control (lower = more inhibition) in experiment [2] was determined as 6.6%. Besides, the parasite growth, % of control (lower = inhibition) in [3] is 9.19%. In experiment [4], the growth, % of control was determined as 8.46%. Besides, in experiment [5], the cell viability, % of control (lower = more cytotoxic) was 10.4%. The compound also showed a viability (% of control) in experiment [8] of 5.8%.

In the case of `CC(=O)N[C@@H](CS)C(=O)O`, the Potency entry in experiment [6], in experiment [7] and in experiment [9] was “inactive” in each case. Besides, in experiment [10], the call was inactive.

For the compound `O=C1NC(=O)C(c2ccccc2)(c2ccccc2)N1`, the Potency entry in experiment [6], in [7] and in experiment [9] was “inactive” each time. Further, in experiment [10], the compound was classed as inactive.

For `O=C(NCCN1CCOCC1)c1ccc(Cl)cc1`, the Potency result in [6], in experiment [7] and in experiment [9] was “inactive” each time. Also, the compound was called inactive in [10].

As for `CC[C@]1(O)C[C@@H]2CN(CCc3c([nH]c4ccccc34)[C@@](C(=O)OC)(c3cc4c(cc3OC)N(C)[C@H]3[C@@](O)(C(=O)OC)[C@H](OC(C)=O)[C@]5(CC)C=CCN6CC[C@]43[C@@H]65)C2)C1`, in experiment [6], the Potency result is “inactive”. Also, in experiment [9], the Potency was 5.62 µM (active). In experiment [10], the compound was classed as inactive.

As to `CC1=C(/C=C/C(C)=C/C=C/C(C)=C/C(=O)Nc2ccc(O)cc2)C(C)(C)CCC1`, the remaining parasite growth % (stronger effect = lower value) in experiment [11] amounted to 14.1%. Further, in experiment [12], the activity, percent of control was 22.9%. The remaining proliferation (% of control), lower = more inhibition in experiment [13] was -0.513%. In addition, the Potency entry in experiment [6], in [7] and in experiment [9] was “inactive” in each case. Moreover, in experiment [10], the result was inactive. The Potency in experiment [14] was 23.5 µM (active).

With `NCCS`, the Potency entry in [6] and in experiment [9] was “inactive” in each case. Further, in experiment [10], the outcome was inactive.

On to `CCN(CC)C(=O)c1ccc(O)c(OC)c1`, for which the Potency result in experiment [6] and in experiment [9] was “inactive” in each case. For the same compound, in [10], the result was inactive.

For `NC(=S)c1ccc[n+]([C@@H]2O[C@@H](COP(=O)([O-])OP(=O)(O)OC[C@H]3O[C@@H](n4cnc5c(N)ncnc54)[C@H](OP(=O)(O)O)C3O)C(O)C2O)c1` (some centres not stated), in experiment [6], the Potency entry is “inactive”.

Turning to `Oc1ccc(C2=Cc3ccc(O)cc3OC2)cc1`, in experiment [1], the parasite growth, % of DMSO control was determined as 19.6%. The parasite growth remaining, % of DMSO control (lower = more inhibition) in experiment [2] was found to be 34.7%. Also, the parasite growth, % of control (lower = inhibition) in experiment [3] came to 27.9%. Further, the growth, % of control in [4] turned out to be 24.6%. In experiment [5], the cell viability, % of control (lower = more cytotoxic) came out at 16.5%. For the same compound, the Potency in experiment [15] was 5.9 µM (active); in experiment [16], 3.72 µM (active); in [17], 6.62 µM (active); in experiment [18], 2.64 µM (active).

In the case of `Clc1ccc(C(c2ccc(Cl)cc2)n2cc[n+](CC(OCc3ccc(Cl)cc3Cl)c3ccc(Cl)cc3Cl)c2)cc1` (configuration not stated), the parasite growth, % of DMSO control in experiment [1] came to 6.19%. The parasite growth remaining, % of DMSO control (lower = more inhibition) in experiment [2] is 5.85%. In [3], the parasite growth, % of control (lower = inhibition) was found to be 17.2%. The growth, % of control in experiment [4] came to 7.48%. In addition, the cell viability, % of control (lower = more cytotoxic) in experiment [5] worked out at 1.6%. The Potency was 16.6 µM (active) in experiment [15], 20.9 µM (active) in [16], 23.5 µM (active) in [17] and 20.9 µM (active) in experiment [18].

Take `CN(C)CCC(c1ccccc1)c1ccccn1` (configuration not stated): the Potency result in [6], in experiment [7] and in [9] was “inactive” each time. The compound was called inactive in [10].

`C[C@@H](O)[C@H]1C(=O)N2C(C(=O)O)=C(S[C@@H]3CN[C@H](C(=O)N(C)C)C3)[C@H](C)[C@H]12` returned a parasite growth, % of DMSO control in experiment [1] of 109% [at 9.64 µM]. Moreover, the parasite growth remaining, % of DMSO control (lower = more inhibition) in experiment [2] came out at 102% [at 9.64 µM]. In addition, in [3], the parasite growth, % of control (lower = inhibition) is 118% [at 9.64 µM]. In addition, the Potency entry in experiment [6], in experiment [7] and in [9] was “inactive” in each case. Further, in experiment [10], the result was inactive.
